Measurements taken from PubChem BioAssay (NCI).
About 83,000 compounds went through this panel and 20% of them were active in at least one assay; those are over-represented in the sample as a whole.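 Interpretation: 100, growth as untreated; towards 0, rising growth inhibition; 0, no net growth; 0 to -100, cell death. Compounds scoring below 10 were considered active.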 Unmarked numbers belong to inactive results. Active and inactive are the calls of the source.

tested on: MDA-MB-468 breast; assay: NCI-60 one-dose screen, 48 h (100 = growth as untreated, 0 = no growth, -100 = all killed); settings: 10 µM unless noted

Row | Structure (SMILES) | growth
1 | ClCCOCCn1cnc2c(Cl)nc(Cl)nc21 | -35.7% (active)
2 | Cc1cc(Cc2cc(C)c(N)cc2N)c(N)cc1N | 95.4%
3 | CCCCCCCCNc1cccc2c1C(=O)c1ccccc1C2=O | 95.4%
4 | OCCN(CCO)C(=S)S | 102%
5 | C=C(C)[C@@H]1CC[C@]2(C(=O)OC)CC[C@]3(C)[C@H](CC[C@@H]4[C@@]5(C)C/C(=C/c6cccc(I)c6)C(=O)C(C)(C)[C@@H]5CC[C@]43C)[C@@H]12 | 86.7%
6 | CC(C)CC(NC(=O)OCC1c2ccccc2-c2ccccc21)C(=O)O (stereo not given) | 103%
7 | O=C(Nc1nc2ccc(OC(F)(F)F)cc2s1)c1ccc(F)cc1 | 21.1%
8 | c1cnc2[nH]cc(-c3nc(-c4ccsc4)cs3)c2c1 | 74.6%
9 | O=C(O)C(SC(C(=O)O)c1ccccc1)c1ccccc1 (stereo not given) | 106%
10 | CCOC(=O)c1cn2c3c(cccc3c1=O)C(=O)/C(=C/c1cccc(Cl)c1Cl)C2 | 106%
11 | COC(=O)[C@]12CC[C@@H](C)[C@H](C)[C@@H]1C1=CC[C@@H]3[C@@](C)(CC#N)C4=C(C[C@@]3(C)[C@]1(C)CC2)OC[C@]4(C)C=O | -83% (active)
12 | COc1ccc(NC(=S)NNc2ccc(-c3ccc(OC)c(OC)c3)nn2)cc1 | 109%
13 | NC(=S)N/N=C(/c1cccs1)C1CC1 | 37.4%
14 | CC(=O)NCC(=O)c1ccc([N+](=O)[O-])cc1 | 117%
15 | CNC(=O)c1[nH]cc(-c2ccc(OC)cc2)c1-c1cc(OC)c2c(c1OC)OCO2 | 97.7%
16 | COc1ccc(Sc2[nH]c(C(C)=O)c3ccccc23)cc1 | -6.04% (active)
17 | N=C(N)c1ccc(-c2ccc(-c3ccc(Cl)cc3)o2)o1 | -21.5% (active)
18 | COc1ccc(-c2cc(-c3ccc(N(C)C)cc3)nc(NC(=O)c3cccnc3)n2)cc1 | 106%
19 | Nc1ccc(N=Nc2ccc(S(=O)(=O)O)cc2)c2ccccc12 | 97.2%
20 | C#CC(O)c1ccccc1 (stereo not given) | 110%

Row | Structure (SMILES) | growth
21 | CN(C)CCCOc1ccccc1NC1=C(Cl)C(=O)C(Nc2ccccc2OCCCN(C)C)=C(Cl)C1=O | -60.6% (active)
22 | CN1C(=O)N(C)[C@H]2NC(NN)=N[C@H]21 | 101%
23 | FC(F)(F)c1cccc([Si](F)(c2cccc(C(F)(F)F)c2)c2cccc(C(F)(F)F)c2)c1 | 54.4%
24 | Cc1[nH]c(C(=O)Nc2ccc(C(N)=O)cc2NC(C)C)c(Cl)c1Cl | 83.7%
25 | Cc1nc2sc(C(=O)Nc3ccccc3)c(N)c2cc1C(=O)c1ccccc1 | 9.68% (active)
26 | COc1cccc(-c2nn(-c3ccccc3)cc2-c2ccnc(NCCNS(=O)(=O)c3ccc(Cl)cc3)c2)c1 | 16.9%
27 | O=C1C(=C(O)c2ccccc2)C(=O)c2ccccc21 | 120%
28 | O=C1c2cc3c(cc2-c2c1c1ccc(F)cc1c(=O)n2CCCN1CCOCC1)OCO3 | 18.5%
29 | C[C@@H](c1ccc2c(c1)[nH]c1ccc(Cl)cc12)c1nc2ccc(Cl)cc2[nH]1 | -37.4% (active)
30 | O=C(Nc1cc(-c2ccccc2)[nH]n1)c1ccc(Cl)cc1 | 73%
31 | CCOc1ccc(S(=O)(=O)c2ccc(C)cc2)c2c1no[n+]2[O-] | 103%
32 | O=C(NNc1nc2cc(F)cc(F)c2n2cccc12)c1ccncn1 | -7.49% (active)
33 | CC(C)N(CCOc1cccc(-c2nc3sccn3c2-c2ccnc(S(C)(=O)=O)n2)c1)C(C)C | -2.25% (active)
34 | NC1C(N)C(N)C1N (stereo not given) | 122%
35 | CCc1ccccc1-n1c(N)c(C#N)c(-c2ccc(N(C)C)cc2)c(C#N)c1=O | 116%
36 | C=C(C)[C@@H]1CC[C@]2(C(=O)NCCNCCNC(=O)OC(C)(C)C)CC[C@]3(C)[C@H](CC[C@@H]4[C@@]5(C)CCC(=O)C(C)(C)[C@@H]5CC[C@]43C)[C@@H]12 | 53.5% [100 µM]
37 | c1ccc(Cn2nc3c(c2-c2ccccc2)-c2oncc2CC3)cc1 | 101%
38 | CCOCc1nc2ccccc2c(=O)[nH]1 | 98.7%
39 | COc1ccc(C(=O)c2cc(OC)c(OC)c(OC)c2)cc1/C=C/C(=O)c1ccc2c(c1)OCO2 | 9.38% (active)
40 | COC(=O)[C@]12CC[C@@H](C)[C@H](C)[C@@H]1C1=CC[C@@H]3[C@@]4(C)C(C=O)=C[C@@](C)(CO)[C@@H]4[C@H](O)C[C@@]3(C)[C@]1(C)CC2 | -12% (active)
